Structures are written as SMILES. Screen size: about 280,000 compounds; about 540 (0.19%) were called active. A call without a number means that no potency is given here. Not shown: some 2% with an inconclusive outcome. The call rests on the fitted dose curve; in most records, active means well fitted activation curve with a large enough effect; inconclusive means small, poorly fitted or top-dose-only effect; inactive means flat fitted curve, though single readings scatter. This excerpt belongs to a sample that is enriched for actives.
Potency means the concentration at half of the fitted maximal effect.

This assay is described as follows: Quantitative High-Throughput Screen for Regulators of Epigenetic Control. Further: nearly all actives have a fitted effect of over 60% in size. To be noted: murine LDR cells, GFP reporter derepression, 30 h; series mostly up to 53.9 µM. The text has this: NIH Molecular Libraries Screening Centers Network [MLPCN] NIH Chemical Genomics Center [NCGC] MLSCN Grant: 1 X01 MH079860-01 Assay Provider: Elisabeth D. Martinez, University of Texas SW Medical Center NCGC Assay Overview: The Locus Derepression (LDR) assay detects the derepression or induction of a GFP reporter that is stably integrated in a genomic region of murine cells that is presumably silenced. Transcription of the GFP reporter is controlled by a CMV promoter, which normally is constitutively active. However, this cell line, termed LDR, was selected for lack of constitutive production of GFP. GFP production can be induced by incubating the cells with histone deacetylase or DNA methyltransferase inhibitors (Martinez et al., 2006). Compounds that derepress or induce this reporter locus are identified by enumerating GFP positive cells using a laser-scanning microplate cytometer (Auld et al., 2006). This assay was screened against the MLSMR earlier (AID 597; (Johnson et al., 2008) and has been rescreened here against the expanded collection.
NCGC Assay Protocol Summary: Three hundred LDR cells in 5 uL per well were dispensed into black, clear-bottom 1536-well plates. Twenty-three nL compound was transferred to the assay plate and cells were incubated 30 hours at 37 C. Medium was removed, cells were washed two times with PBS, and GFP-positive cells were enumerated as fluorescent objects between the sizes of 20 to 120 um width and depth using an Acumen Explorer. References Auld, DS, Johnson, RL, Zhang, YQ, Veith, H, Jadhav, A, Yasgar, A, Simeonov, A, Zheng, W, Martinez, ED, Westwick, JK, Austin, CP, Inglese, J (2006). Fluorescent protein-based cellular assays analyzed by laser-scanning microplate cytometry in 1536-well plate format. Methods Enzymol 414: 566-89. Johnson, RL, Huang, W, Jadhav, A, Austin, CP, Inglese, J, Martinez, ED (2008). A quantitative high-throughput screen identifies potential epigenetic modulators of gene expression. Anal Biochem 375: 237-48. Martinez, ED, Dull, AB, Beutler, JA, Hager, GL (2006). High-content fluorescence-based screening for epigenetic modulators. Methods Enzymol 414: 21-36.
Turning to `CN(c1ccccc1)c1ccc(/C=c2\s/c(=C(/C#N)C(=O)C(C)(C)C)n(Cc3ccco3)c2=O)cc1`, the Potency is 6.31 µM (active).

Take `COC(=O)c1scc(-c2ccc(C)cc2)c1S(=O)(=O)Nc1cc(Cl)c(OC)cc1OC`: the Potency result is “inactive”. Turning to `CCOC(=O)c1c(C)[nH]c(CCC(=O)NCCCN2CCN(c3cc(C)ccc3C)CC2)c1C`, the Potency result was “inactive”.

Consider `COc1ccc(CCNc2ncnc3onc(-c4ccc(Cl)cc4)c23)c(OC)c1`, for which the Potency entry was “inactive”. In the case of `COc1ccc(CC(=O)N2CC(=O)Nc3ccc(Br)cc3C2c2ccc(F)cc2)cc1OC` (stereo unspecified) it was “inactive”; in that of `COc1ccccc1NC(=O)c1ccc(C)s1`, “inactive”. For `Cc1cccc(C)c1-n1ncc(C(=O)NCCCN2CCCCC2)c1C1CCN(C(=O)OC(C)(C)C)CC1`, the Potency result is “inactive”.

Regarding `Cn1cc(/C=C/c2nc3ccccc3c(=O)n2-c2cccc([N+](=O)[O-])c2)c2ccccc21`, the Potency entry is “inactive”. Take `CC(C)(C)c1ccc(C(=O)N2CCC(c3nc(-c4ccc(S(=O)(=O)N5CCCC5)cc4)no3)CC2)cc1`: the Potency entry was “inactive”. In the case of `CC(=O)N1c2ccc(S(=O)(=O)N3CCCCCC3)cc2CC1C(=O)NCc1ccccc1C` (stereo unspecified) it was “inactive”; in that of `CCN1CCN(c2ncnc3c2cnn3-c2ccc(C)c(C)c2)CC1`, “inactive”. `Cc1cs/c(=N\N=C\c2ccc(O)cc2)n1Cc1ccco1`: the Potency entry was “inactive”.

For the compound `CCc1ccc(CNCc2c(C(=O)O)n(Cc3ccc(F)cc3Cl)c3cc(OC)ccc23)cc1`, the Potency result was “inactive”. Under `CCOC(=O)C(=CNc1cccc(C)n1)C(=O)OCC` stands “inactive”; under `COc1cccc(NC(=O)N(Cc2cn(C)c3ccccc23)C2CCCCCC2)c1`, “inactive”; under `Cc1ccc(NC(=O)CSc2nc3ccccc3c3nc(CCn4cncc4C)nn23)cc1F`, “inactive”. Under `CCOC(=O)c1ccc(NC(=O)CSc2nc3c([nH]c4ccccc43)c(=O)n2C)cc1` stands “inactive”. In the case of `Cc1ccc(C)c(N2CCN(C(=O)Cn3nc(C)c4sc5ccccc5c4c3=O)CC2)c1` it was “inactive”; in that of `CCOC(=O)c1ccc(NC(=O)C2CCN(S(=O)(=O)c3ccc4c(c3)CCCC(=O)N4)CC2)cc1`, “inactive”.

For the compound `CCOC(=O)c1ccc(NC(=O)CC2C(=O)N(c3ccccc3)C(=O)N2Cc2cccs2)cc1` (stereo unspecified), the Potency result is “inactive”. In the case of `Cc1cc(C)cc(NS(=O)(=O)c2ccc(-c3cc(C)no3)s2)c1` it was “inactive”; in that of `Cc1ccc(NC(=O)Cn2c(=O)n(-c3ccccc3)c(=O)c3c4c(sc32)CCCC4)cc1`, “inactive”. For `CCCN(CCC)C(=O)Cn1c(=O)n(-c2ccc(Cl)cc2)c(=O)c2c3c(sc21)CCCCC3`, the Potency entry is “inactive”. Under `Cc1ccc(NC(=O)Cc2ccc(NC(=O)N3CCCCc4ccccc43)cc2)cc1` stands “inactive”; under `CS(=O)(=O)c1sc2nc(-c3ccccc3)cc(-c3ccccc3)c2c1N`, “inactive”; under `CN(C)c1ccc(/C=C2\NC(=S)N(Cc3ccccc3)C2=O)cc1`, 7.08 µM (active). Under `CCCC(=O)Nc1cc(C(=O)NCc2ccc(OC)cc2)ccc1S(=O)(=O)c1ccc(Cl)cc1` stands “inactive”. As for `CCc1ccc(C2CC(=O)c3c([nH]c(C(=O)OCc4ccc(C)cc4)c3C)C2)cc1` (stereo unspecified), the Potency entry is “inactive”. Under `COc1ccc(CCN2C(=O)c3oc4cc(C)cc(C)c4c(=O)c3C2c2ccccc2F)cc1OC` (stereo unspecified) stands “inactive”.

Take `O=C(/C=C/c1ccccc1)Nc1cc(-c2nc3cc(Cl)ccc3o2)ccc1Cl`: the Potency result is “inactive”. For the compound `COc1cc(OC)c(OC)cc1/C=C/c1nc2cc3ccccc3cc2c(=O)n1-c1ccc(F)c(Cl)c1`, the Potency entry was “inactive”. For the compound `O=S(=O)(NCC(c1ccccc1)N1CCc2ccccc21)c1ccccc1` (stereo unspecified), the Potency entry is “inactive”. In the case of `N#Cc1ccccc1Cn1cnc2nc3c(cc2c1=O)CCCC3` it was “inactive”. Under `COC(=O)c1ccc(C2C(C(=O)Nc3ccccc3)=C(C)Nc3nc4ccccc4n32)cc1` (stereo unspecified) stands “inactive”; under `O=C(c1cccs1)N1CCCC(c2nc(-c3ccc(F)cc3)no2)C1` (stereo unspecified), “inactive”; under `CC1=NN(Cc2ccccc2)C(=O)/C1=C/c1ccc(N(C)C)cc1`, “inactive”. Under `CSc1ccccc1-c1nnc(NC(=O)c2ccc3c(c2)OCCO3)o1` stands “inactive”; under `COc1ccc(Cc2nc3ccc(C(=O)NCc4ccc(OC)cc4OC)cc3o2)cc1`, “inactive”; under `O=S(=O)(c1ccc2nc(NCc3ccccc3Cl)ccc2c1)N1CCCCC1`, “inactive”.

As to `Cc1nn(C(C)C(=O)NCCc2ccccc2)c(=O)c2c1sc1ccccc12` (stereo unspecified), the Potency result was “inactive”.

With `CCOc1cc(C(=O)NCCc2csc3nc(-c4ccc(C)cc4)nn23)cc(OCC)c1OCC`, the Potency result is “inactive”. Under `Cc1oc(C)c2c(=O)cc(-c3ccc4c(c3)OCO4)cc(OC(=O)c3ccc(Cl)cc3)c12` stands “inactive”; under `COc1ccc(Cn2c(C(=O)O)c(CNCc3cccc(OC)c3)c3ccc(C)cc32)cc1`, “inactive”. In the case of `C/[N+]([O-])=C\c1ccc([N+](=O)[O-])o1` it was “inactive”; in that of `Cc1ccc(S(=O)(=O)c2nc(-c3ccco3)oc2SCC(=O)Nc2ccc(F)cc2)cc1`, “inactive”; in that of `Cc1nc2sc(C(=O)c3ccccc3)c(N)c2c2c1CCCC2`, “inactive”.

For `O=c1nc2s/c(=C\c3ccco3)c(=O)n2nc1Cc1ccccc1`, the Potency entry was “inactive”.

With `COc1ccc2c(c1)c(=O)c(C(=O)c1ccccc1)cn2CC(=O)Nc1ccc2c(c1)OCCO2`, the Potency entry is “inactive”.

As to `Cc1ccc(Cl)cc1N1CCN(C(=O)c2cnc3c(-c4ccc(F)cc4)c(C)nn3c2C)CC1`, the Potency entry is “inactive”. In the case of `COc1ccc(CCn2cc3c(c2-c2ccc(Br)cc2)c(=O)n(C)c(=O)n3C)cc1OC` it was “inactive”; in that of `CN1CCN(c2oc(-c3ccc(COc4ccc(Cl)cc4)o3)nc2C#N)CC1`, “inactive”; in that of `COc1ccc(Cn2c(=O)c3oc4ccccc4c3n(CC(=O)Nc3ccc(F)cc3F)c2=O)cc1`, 11.2 µM (active).

On to `CC(C)CCN(C(=O)Nc1ccc(Cl)c(Cl)c1)C(C)c1cccs1` (stereo unspecified), for which the Potency entry is “inactive”. In the case of `CC(C)c1ccc(NC(=O)CN(C)S(=O)(=O)c2ccc3c(c2)c(=O)n(C)c(=O)n3C)cc1` it was “inactive”; in that of `COc1cccc(-c2nnc(SCC(=O)N3CCC(C)CC3)o2)c1`, “inactive”; in that of `Clc1cccc(N=C2NN=C(c3ccc4c(c3)OCCO4)CS2)c1`, “inactive”. In the case of `COc1ccc(-c2cn3nc(N4CCCC(C(=O)NCCCOC(C)C)C4)sc3n2)cc1` (stereo unspecified) it was “inactive”.

For `CN(C)S(=O)(=O)c1cccc(NC(=S)N/N=C/C(=O)c2ccccc2)c1`, the Potency result was “inactive”.

`Cc1ccc(Nc2c(-c3ccc(N(C)C)cc3)nc3nc[nH]n23)cc1`: the Potency result was “inactive”. Under `O=C(CSc1ncc(S(=O)(=O)c2ccc(Br)cc2)c(=O)[nH]1)Nc1ccc2c(c1)OCCO2` stands “inactive”; under `COc1ccc(-c2cccc(NS(=O)(=O)c3cc(C)c(OC)c(C)c3C)c2)nn1`, “inactive”.

For the origin of these results see PubChem BioAssay AID1865 (National Center for Advancing Translational Sciences (NCATS), 2009).
